The source made the active and inactive calls. The calls were made as follows: active = hit-call score of the fitted dose curve at least 0.9, where 1 is the maximum; inactive = score below 0.9.
Assay: CEETOX_H295R_DOC: CeeTox H295R High-throughput Steroidogenesis Assay for DOC (AID 2283439)
Details: actives raise or lower the signal
Protocol: CEETOX_H295R is a cell-based, multiplexed-readout assay that uses H295R, a human adrenal gland cell line, with measurements taken at 48 hours after chemical dosing in a 96-well plate.CEETOX_H295R_DOC is one of 23 assay component(s) measured or calculated from the CEETOX_H295R assay. It is designed to make measurements of hormone induction, a form of inducible reporter, as detected with absorbance signals by HPLC-MS-MS technology.Data from the assay component CEETOX_H295R_DOC was analyzed into 1 assay endpoint. This assay endpoint, CEETOX_H295R_DOC, was analyzed with bidirectional fitting relative to DMSO as the negative control and baseline of activity. Using a type of inducible reporter, gain or loss-of-signal activity using HPLC-MS-MS was used to understand synthesis of 11-Deoxycorticosterone in H295R cell line at 48hr of chemical exposure. To generalize the intended target to other relatable targets, this assay endpoint is annotated to the steroid hormone intended target family, where the subfamily is glucocorticoids.
Cell culture and media preparation procedures were conducted in accordance with OECD Test No. 456 guidelines, with minor modifications. H295R cells (ATCC CRL-2128) were expanded for 5 passages and frozen in batches in liquid nitrogen. Prior to the steroidogenesis assay, H295R cells were thawed and passed at least 4 times. The maximum passage was 10. Cells were maintained in a 1:1 mixture of DMEM/F12 supplemented with 5ml/L ITS+ Premix (BD Bioscience) and 12.5 ml/L Nu-Serum (BD Bioscience). After seeding cells into 96-well plates at 50-60% confluency, cells were allowed to adhere overnight. Prior to chemical testing, culture medium was replaced with 175 uL medium containing 10 uM forskolin to stimulate steroidogenesis for 48 hours. Following prestimulation, forskolin medium was replaced with medium containing test chemical solubilized in DMSO (ensuring a final concentration of 0.1% DMSO). Test chemicals were incubated for 48 hours, then the medium was removed and split into 2 vials containing approximately 75uL each, and stored at -80 C prior to hormone analysis. For steroid quantification, media samples were shipped to OpAns, LLC (Durham, NC) on dry ice, and samples were thawed to room temperature prior to liquid-liquid extraction. Steroid hormones were extracted from media samples using methyl tertbutyl ether (MTBE). An extra derivatization with dansyl chloride was included for estrogen (estrone and estradiol) detection only. Steroid hormones were separated by HPLC, eluted using a reverse phase C18 gradient with electrospray positive ionization, followed by quantification by tandem mass spectrometry (MS/MS). Data were acquired on a MassHunter Workstation Acquisition version B03.01 (Agilent Technologies, Inc.) and processed using MassHunter Quantitative Analysis for QQQ. Accuracy was determined for each hormone analyte from 3 standards to determine upper and lower limits of quantification (ULOQ and LLOQ, respectively) using a 7-point standard curve. Precision and accuracy of the extraction and quantification methods were calculated as the percent relative standard deviation (%RSD) of the spiked standards and percent spiked standard recovered, respectively. […] Test medium was removed following chemical exposure, and cell viability was evaluated in the same wells by MTT. MTT procedures were as follows: after removal of test medium, 500 uL of 0.5 mg/ml of 3-[4,5-dimethylthiazol-2-y]2,5-diphenyltetrazoliumbromide solution was added to the cells. Following a 4-hour incubation at 37 C and 5% CO2 to allow formazan-crystal formation, the MTT solution was removed and blue formazan salt crystals were solubilized using 500uL anhydrous isopropanol with shaking for 20 minutes. Absorbance was read at 570 and 650nm using a Packard Fusion microplate reader. Background correction of absorbance units was used to determine percent change relative to controls. […]

Compound	outcome	AC50
CCN1CN(CC)CN(CC)C1	inactive	
COc1ccc(C(=O)c2ccccc2)c(O)c1	inactive	
O=C(O)c1cc(O)c2ccccc2c1O		445 nM (active)
CN(C)c1ccc2nc3ccc(=[N+](C)C)cc-3sc2c1		598 nM (active)
CCOC(=O)C1=NN(c2ccc(Cl)cc2Cl)C(C)(C(=O)OCC)C1 (stereo unspecified)	inactive	
COc1ccc(-c2coc3cc(O)cc(O)c3c2=O)cc1		5000 nM (active)
O=C(OCc1ccccc1)c1ccc(O)cc1		42700 nM (active)
C=C[C@@]1(C)CC(=O)[C@]2(O)[C@@]3(C)[C@@H](O)CCC(C)(C)[C@@H]3[C@H](O)[C@H](OC(C)=O)[C@@]2(C)O1		418 nM (active)
C=CC(=O)OCCCCCCOC(=O)C=C	inactive	
CC(C)(C)NC(=O)[C@H]1CC[C@H]2[C@@H]3CC[C@H]4NC(=O)C=C[C@]4(C)[C@H]3CC[C@]12C		13500 nM (active)
CC(C)(c1ccccc1)c1ccc(Nc2ccc(C(C)(C)c3ccccc3)cc2)cc1		820 nM (active)

— PubChem BioAssay (EPA / NIEHS)
